JMJD2E inh: inhibitors of human JMJD2E histone demethylase; B2RXH2; JMJD2E catalytic domain, FDH-coupled NADH fluorescence (FDH is formaldehyde dehydrogenase); Potency, µM (highest dose often 57.1 µM), for inactives: top-dose activity change, negative = inhibition, hits mostly inhibitors; 230,000 compounds, 1.6% hits; active = well fitted inhibition curve with a large enough effect, not every such curve was filed as active; inconclusive = small, poorly fitted or top-dose-only effect, or another doubt; inactive = no such curve, though single readings can be large or run the other way;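 note: potency is the fitted concentration of half-maximal effect; 0% = wells with enzyme and -100% = buffer wells without enzyme; nearly all actives have a fitted effect of over 50% in size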
Target sequence (B2RXH2 1-337 limits assumed): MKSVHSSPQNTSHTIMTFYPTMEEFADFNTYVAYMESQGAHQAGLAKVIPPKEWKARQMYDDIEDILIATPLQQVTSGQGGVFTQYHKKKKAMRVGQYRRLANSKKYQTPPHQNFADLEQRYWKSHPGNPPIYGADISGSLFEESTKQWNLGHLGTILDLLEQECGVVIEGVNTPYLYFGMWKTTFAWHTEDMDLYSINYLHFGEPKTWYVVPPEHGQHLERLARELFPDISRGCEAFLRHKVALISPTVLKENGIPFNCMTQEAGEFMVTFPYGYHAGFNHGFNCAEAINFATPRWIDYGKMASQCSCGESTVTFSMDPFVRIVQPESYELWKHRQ
Tau FP inhib: blocks human tau fibril formation measured by polarization; Potency, µM (titrated, usually from 57.7 µM), for the others: at the highest dose activity, negative = inhibition, usual class: inhibitors; 280,000 compounds, 0.39% hits; P10636; K18 P301L tau heparin fibrillization, Alexa594 FP, 6 h; AID 1468; note: potency is the fitted concentration of half-maximal effect; nearly all actives have a fitted effect of over 55% in size
Target sequence (P10636 561-689 P618L limits assumed): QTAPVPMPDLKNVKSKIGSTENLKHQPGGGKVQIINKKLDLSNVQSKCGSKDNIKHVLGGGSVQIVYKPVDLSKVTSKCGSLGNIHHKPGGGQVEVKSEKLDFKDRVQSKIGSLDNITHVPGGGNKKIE
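FP of Alexa 594-tau after heparin (20 uM) induction. Substrate: human K18 P301L, 15 uM unlabeled, 0.24 uM labeled. Buffer 100 mM sodium acetate pH 7. 6 hr, 37 C.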
FBPA coupling cs: inhibits coupling enzyme system, counter-screen for aldolase hits | coupling enzyme system counterscreen, AmpLite Red fluorescence | activity change, negative = inhibition, % at 58.2 µM, hits read low | 290,000 compounds, 0.67% hits; in the data active = activity change below about -30%
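Fluorescence at 525 nm excitation and 598 nm emission measured inhibition of the coupled detection system without aldolase. Compounds (at 57.5 uM final) were preincubated 10 min at room temperature with coupling enzyme reagent before a 20 min substrate/AmpLite Red step.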
Tau fibril ThT: tau fibrillization inhibition (ThT binding) | 270,000 compounds, 2.1% hits | P10636 | recombinant tau K18 P301L, heparin-induced fibrillization, ThT fluorescence | AID 1460 | Potency, µM (top dose mostly 57.4 µM), for inactives: at the highest dose activity, negative = inhibition, most hits filed as inhibitors; note: potency is the fitted concentration of half-maximal effect; nearly all actives have a fitted effect of over 55% in size
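Heparin-induced (20 uM) aggregation of recombinant human K18 P301L tau, 15 uM unlabeled with 0.24 uM labeled, pH 7 acetate buffer, 6 hr at 37 C with compound. Fibrils quantified by 30 uM ThT fluorescence after 1 hr ambient incubation.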
Tau fluor counter: counter-screen for tau fibril formation inhibitors | 280,000 compounds, 0.93% hits | Potency, µM (top dose mostly 57.7 µM), inactives show top-dose activity change, negative = decrease | tau K18 P301L Alexa594 fluorescence, heparin fibrillization; note: potency is the fitted concentration of half-maximal effect; nearly all actives have a fitted effect of over 55% in size
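Human tau K18 P301L (15 uM unlabeled, 0.24 uM Alexa 594-labeled) in 100 mM sodium acetate pH 7 with 20 uM heparin, 6 hr at 37 C. ThT 30 uM added, 1 hr ambient; Alexa 594 FP and total fluorescence read at 555/632 nm.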
Sfp PPTase inh: inhibitors of Bacillus subtilis Sfp phosphopantetheinyl transferase; Q9F4F7; Biochemical Sfp PPTase activity, qHTS; Potency, µM, for inactives: largest response in the series, negative = inhibition, usual class: inhibitors; 310,000 compounds, 3.5% hits; AID 1490;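 note: the enzyme is Sfp with the accession as filed and its product quenches rhodamine fluorescence; potency is the fitted concentration of half-maximal effect; 0% = enzyme reaction without inhibitor and -100% = no enzyme wells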
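Compounds were incubated with enzyme (final 15 nM) for 15 min at room temperature before substrate addition started the reaction. Fluorescence at 525 nm excitation, 598 nm emission was recorded immediately and after 30 minutes.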
Numbers without * were called inactive; ? = inconclusive; . = no result shown; [ ] = dose if it differs, or a comment. A selection: hits, their analogues and other compounds. The true share with any hit is near 5.3%. Unless noted, calls come from the whole dose curve; as a rule, active = well fitted curve in the direction sought with a large enough effect; inconclusive = small, poorly fitted or top-dose-only effect, or another doubt; inactive = no such curve, though single readings can be large; an effect the other way counts as inactive or inconclusive. Unless noted, % is set by controls: 0 for no effect and ±100 for the full control effect.

SMILES	JMJD2E inh	Tau FP inhib	FBPA coupling cs	Tau fibril ThT	Tau fluor counter	Sfp PPTase inh
CC(C)(C)c1ccc(CN2N=Nc3ccccc3S2(=O)=O)cc1	-28%	7%	-49*	?	-4%	2.8µM*
O=C(Nc1ccc2nc(SCCOc3ccccc3Cl)sc2c1)c1cccs1	.	10µM*	.	12%	?	.
Cc1cc(=O)n2[nH]c(N)c(N=Nc3ccccc3)c2n1	-2%	7%	1	?	0%	30%
Cc1ccc2nc(N(CCCN(C)C)C(=O)c3cc(-c4cccs4)nc4ccccc34)sc2c1	.	.	-1	.	.	79µM*
COc1ccc(CC(=O)N2CCc3cc(OC)c(OC)cc3C2COc2ccc3c(C)cc(=O)oc3c2)cc1OC (centres undefined)	.	2%	.	-7%	-6%	.
CNC(=O)COC(=O)c1cc(-c2ccco2)nc2ccccc12	?	-3%	-4	?	-25%	28µM*
O=C(CSc1nnc(CNC(=O)c2ccccc2F)n1-c1ccccc1)Nc1ccccc1F	.	10%	.	6%	6%	.
Clc1cccc(Nc2nnc(-c3ccccc3)c3ccccc23)c1	11µM*	?	-6	-11%	?	13%
COC(=O)c1sc(=S)sc1C(=O)OC	0%	?	1	3.2µM*	-19%	-26%
Cc1nn(C)cc1C(=O)Nc1ccc2c(c1)OCCO2	.	.	0	.	.	50µM*
CS(=O)(=O)N(CC(=O)N/N=C/c1cc([N+](=O)[O-])ccc1Cl)c1ccccc1	2%	?	-14	-11%	-26%	-13%
CCOc1ccc(/C=N/Nc2ccccn2)cc1OC	-14%	5%	-1	?	-14%	56µM*
COc1cccc(C(=O)NC(=S)Nn2cnnc2)c1OC	-5%	-9%	3	-2%	2%	22µM*
Cc1[nH]n(-c2ccccc2)c(=O)c1N=Nc1ccc2c(c1)OCCO2	-8%	-18%	-4	3.5µM*	?	-2%
CC1CC1c1ccc(/C=C(\C#N)C(=O)Nc2ccc(Cl)cc2Cl)o1 (centres undefined)	-22%	-13%	0	?	-13%	56µM*
COc1ccc(Cn2c(=O)n(-c3ccc(F)c(Cl)c3)c(=O)c3c2c2cc(OC)ccc2n3C)cc1	.	-9%	.	8%	2%	.
CC(C)c1cccc2nc3c(c([Si](C)(C)C(C)(C)C)c12)Cn1c-3cccc1=O	?	9%	-23	-14%	-2%	79µM*
O=c1c2cc(-c3ccccc3)sc2nc2n1CCC2	35µM*	-6%	1	?	-8%	13%
Cc1nnc(NCc2ccc(F)cc2)c2c1nnn2Cc1ccccc1Cl	.	3%	.	14%	7%	.
CCCCOC(=O)c1cccc(NC(=O)c2cc3ccccc3o2)c1	.	?	.	-8%	?	.
COC(=O)c1ccc2nc(C)cc(Nc3ccc(N(C)C)cc3)c2c1	-8%	-2%	-2	?	?	-6%
COc1ccc2[nH]cc(CCNC(=O)Nc3cccc(F)c3)c2c1	.	?	.	?	25µM*[quencher]	.
C/C=C/C(=O)Nc1cccc(C2=NOC3(C2)C[C@@H](C(N)=O)N(C(=O)c2cc([N+](=O)[O-])cc([N+](=O)[O-])c2)C3)c1 (some centres undefined)	6%	3%	-7	-5%	-4%	?
Cc1ccc(C(C)C)c(OCCCCN2CCNCC2)c1	.	.	-1	.	.	56µM*
Nc1ccccc1SSc1ccccc1N	3%	?	-4	.	?	3.5µM*
SMILES	JMJD2E inh	Tau FP inhib	FBPA coupling cs	Tau fibril ThT	Tau fluor counter	Sfp PPTase inh
CCc1cc(C(=O)O)c(NC(=O)/C=C/c2ccc(OC)cc2)s1	-8%	-2%	3	13µM*	?	14%
COc1cccc(Nc2ncc3ncc(=O)n(C)c3n2)c1	.	.	-1	.	.	7%
Cc1ccnc(NC(c2ccccc2O)c2oc(CO)cc(=O)c2O)c1 (centres undefined)	?	-2%	-33*	?	-9%	10µM*
CN(C)S(=O)(=O)c1cccc(NC(=S)N/N=C/C(c2ccccc2)c2ccccc2)c1	?	-4%	-2	-7%	-25%	?
Cn1cnc2c(ncn2[C@@H]2O[C@H](CO)[C@@H](O)[C@H]2O)c1=N	.	-1%	.	5%	7%	22%
CC(C)N(C(=O)Cn1cc(S(=O)(=O)Cc2ccc(Br)cc2)c2ccccc21)C(C)C	.	0%	.	13%	3%	.
Cc1ccc(NC(=S)N/N=C/c2ccc([N+](=O)[O-])s2)cc1	0%	?	-5	5µM*	16µM*[quencher]	-22%
CC(C)Sc1nc2[nH]ncc2c(=O)[nH]1	-8%	-2%	1	0%	1%	50µM*
O=C1/C(=N/n2cnnc2)c2ccccc2N1Cc1ccccc1	9%	-12%	0	?	0%	45µM*
Cc1c(N(C)S(=O)(=O)c2cccc(C(=O)NC(C)C)c2)c(=O)n(-c2ccccc2)n1C	.	.	0	.	.	79µM*
COc1ccc(NCc2cc3cc4c(cc3n(CC(=O)Nc3ccc(C)cc3)c2=O)OCO4)cc1	.	?	.	-22%	22µM*[quencher]	.
CCOc1cc(N2CCOCC2)c(OCC)cc1NC(C)C(=O)N1CCN(CC)CC1 (centres undefined)	27%	?	-43*	16µM*	?	35µM*
COc1ccc(Cl)cc1Nc1nc(-c2sc(NC(=O)c3ccco3)nc2C)cs1	?	16%	0	?	?	?
CCOc1ccc(C(=O)N2CCN(Cc3cc(=O)n4nc(-c5ccccc5Cl)sc4n3)CC2)cc1	.	2%	.	-11%	0%	.
COc1ccc(NC(=O)c2ccc(-c3ccc([N+](=O)[O-])cc3)o2)cc1	-20%	12%	-31*	1.3µM*	?	-76%
COc1cccc(N=Nc2c(N)[nH]n3c(=O)cc(-c4ccccc4)nc23)c1	-4%	9%	5	4µM*	?	11%

Compound activity (PubChem BioAssay)
